PubChem BioAssay AID602376 (Johns Hopkins Ion Channel Center, 2012)
Measured potencies and affinities stand elsewhere. Inconclusive results are not listed.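 The calls were made as follows: active = raises choline transporter activity at one or more tested doses and gives a fitted dose-response curve; inconclusive = no clear call, values can overlap the other calls; inactive = no choline transporter activation at any dose, or no curve.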

These compounds were tested against High affinity choline transporter 1 (Homo sapiens) (UniProt Q9GZV3) (assay: CHT activators, dose response, cell-based, 10-point CRC, membrane potential dye (AID 602376)). Conditions: HEK293-CHT, choline-induced membrane potential dye, cells express CHT LV-AA mutant; series mostly up to 67 µM; percent activation: at the top concentration.
High affinity choline transporter 1 (Homo sapiens), sequence (Q9GZV3 whole entry, looked up): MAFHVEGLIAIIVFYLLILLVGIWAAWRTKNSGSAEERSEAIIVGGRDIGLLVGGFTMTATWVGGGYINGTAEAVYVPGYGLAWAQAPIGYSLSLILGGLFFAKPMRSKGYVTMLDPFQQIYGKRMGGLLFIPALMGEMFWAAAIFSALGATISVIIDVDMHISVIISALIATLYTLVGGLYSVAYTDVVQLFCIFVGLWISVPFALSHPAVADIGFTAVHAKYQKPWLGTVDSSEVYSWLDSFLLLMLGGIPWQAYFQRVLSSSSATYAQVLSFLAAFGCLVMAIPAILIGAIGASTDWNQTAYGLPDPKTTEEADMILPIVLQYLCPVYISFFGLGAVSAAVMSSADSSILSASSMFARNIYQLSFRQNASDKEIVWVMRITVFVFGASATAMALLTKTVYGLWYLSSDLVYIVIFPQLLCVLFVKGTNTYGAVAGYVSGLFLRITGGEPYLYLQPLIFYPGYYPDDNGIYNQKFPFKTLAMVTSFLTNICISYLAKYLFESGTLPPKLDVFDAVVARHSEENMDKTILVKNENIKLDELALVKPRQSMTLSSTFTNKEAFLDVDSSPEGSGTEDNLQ

Percent activation, inactive:
CC(C)(C)N(NC(=O)c1ccccc1)C(=O)c1cccc(C(=O)N(NC(=O)c2ccccc2)C(C)(C)C)c1 24.3%
O=C1CCCCCCCCCC/C(=N\O)CCCO1 21.1%
O=C1N(Cc2cccc(Cl)c2)C[C@@H]2C[C@@H](c3ccsc3)N3CCC[C@@]123 83.3%
COc1ccc(C(=O)CSc2nnc(CNC(=O)c3ccco3)n2C)cc1 18.6%
CC(C)CCC(CCNCc1ccccn1)c1ccc(Cl)cc1 (stereo not drawn) 192%
CCOC(=O)C[C@H]1c2ccccc2S(=O)(=O)N1Cc1cccc(C(F)(F)F)c1 72.8%
CCC(C)c1ccccc1N1CC(C(=O)Nc2ccccc2N2CCCC2)CC1=O (stereo not drawn) 56.3%
O=C(NCC(c1ccco1)N1CCc2ccccc2C1)c1cccc(F)c1 (stereo not drawn) 61.1%
CCCC(c1nnnn1Cc1ccco1)N1CCN(c2cc(Cl)ccc2C)CC1 (stereo not drawn) 66%
COC(=O)c1sc(NC(=O)C(C)c2ccccc2)nc1C (stereo not drawn) 22.6%
CC1(C)Cc2c(sc3nc4n(c(=N)c23)CCC4)CO1 -7.72%
Cc1ccccc1SCC(=O)Nc1cc(C(F)(F)F)ccc1N1CCOCC1 68.4%
CCOc1cc(-c2sc(Nc3cc(C)ccc3OC)n[n+]2-c2ccccc2)ccc1OC 77.7%
CCOC(=O)C1CCN(C(=O)CCc2nnc3ccc(N4CCN(C)CC4)nn23)CC1 10.3%
COC(=O)CNC(c1ccccc1)c1cc(C)ccc1NC(=O)c1cccc(Cl)c1 (stereo not drawn) 71%
COc1ccc(CN2CCC(N(CCc3ccccc3)Cc3ccccc3)CC2)c(OC)c1 97.6%
COc1cccc(C(c2nnnn2Cc2ccco2)N2CCN(c3cccc(C)c3C)CC2)c1OC (stereo not drawn) 73.6%
Cc1cccc(Oc2nc(CN3CCOCC3)nc3sc4c(c23)CCCC4)c1 72.8%
CCN1C(N(C)CCc2cccs2)=N[C@@H](c2ccccc2)C(C(=O)OC)=C1C 89.2%
COc1cccc(C(c2nnnn2CCc2ccccc2)N2CCN(c3ccccc3)CC2)c1OC (stereo not drawn) 66.3%
COc1ccc(-c2cc(C(=O)NNC(=O)c3csc(N4CCOCC4)n3)c3ccccc3n2)cc1OC 37.9%
CCC(C)Nc1nc(CN2CCOCC2)nc2sc3c(c12)CCC3 (stereo not drawn) -28.5%
CC(Sc1nnc(-c2ccc(Cl)cc2Cl)n1Cc1ccccc1)C(=O)Nc1nccs1 (stereo not drawn) 59.2%
